# The panel holds about 79,000 compounds, 15% with a hit somewhere; the sample as a whole holds those more often. Unmarked numbers belong to inactive results. The source made the active and inactive calls. Rule as the data show it: active = growth inhibition above about 70%; inactive = the rest.
# Assay: NCI Yeast Anticancer Drug Screen. Data for the mgt1 strain (AID 153)
# Conditions: S. cerevisiae mgt1 mutant growth inhibition, hits give high values
# Method: Growth inhibition of yeast strains with defined genetic alterations is measured as a screen for potential anti-cancer activity. Selected strains with alterations in DNA damage repair or cell cycle control were exposed to compounds and growth inhibition was measured relative to vehicle treated controls. The strain used in this assay is mgt1
Structure (SMILES),growth inhibition (at 1.2 µM),growth inhibition (at 3.7 µM),growth inhibition (at 11.0 µM),growth inhibition (at 33.0 µM),growth inhibition (at 100.0 µM)
C=C(C)[C@@H]1CCc2c(O)c(O)c(=O)cc(C)c2C1,10%,26%,41%,90% (active),98% (active)
N#CC(=C1C=CC(=NO)C=C1)c1ccccc1,1%,24%,99% (active),99% (active),99% (active)
O=C(/C=C/c1cccc(Br)c1)c1ccc(Cl)cc1,-40%,-36%,-13%,32%,70% (active)
Cc1cc(Cl)nc2nc(Cl)c(N)cc12,-14%,-12%,-9%,20%,87% (active)
COc1cc(N)ccc1Nc1c2ccccc2nc2ccccc12,2%,25%,32%,51%,89% (active)
CCOC(=O)[C@]1(Br)CC[C@@]1(Br)C(=O)OCC,-23%,-23%,23%,96% (active),100% (active)
CN(Cc1cnc2nc(N)nc(N)c2n1)c1ccc(C(=O)NC(CCC(=O)O)C(=O)O)c2ccccc12 (stereo not given),-18%,1%,25%,51%,79% (active)
Cc1cc(O)c2c(c1)C(=O)C=C(Br)C2=O,7%,21%,72% (active),98% (active),97% (active)

# Reference: PubChem BioAssay (NCI)
